Data published in PubChem BioAssay AID743415 (Broad Institute, 2014).
Entries with a potency or affinity are not part of this list. The source made the active and inactive calls.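 Rule for the calls: active = compounds lowering Shn3 expression whose fitted half-maximal concentration is at most twice the top valid dose; inconclusive = flat partial decrease or an invalid curve fit; inactive = the rest.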

Test: reduction of endogenous Shn3 mRNA, dose response, qPCR, Clone20 cells, cherry-pick (AID 743415)
Conditions: overnight; series mostly up to 35 µM

outcome, inactive:
O=C(c1cc(COc2ccc3ncccc3c2)on1)N1CCCCCC1
Cc1cccc(-c2noc(CN(C(=O)C(c3ccccc3)c3ccccc3)C(C)C)n2)c1
CC(=O)N1c2ccc(S(=O)(=O)N3CCC(C(=O)N4CCN(c5cccc(C(F)(F)F)c5)CC4)CC3)cc2CC1C (configuration not stated)
CCN(CC)c1ccc(NC(=O)CN2C(=O)CSc3ncccc32)c(C)c1
CC(Sc1nc2ccccc2c(=O)n1C)C(=O)N(C)C1CCCCC1 (configuration not stated)
CCOc1ccc(N(C)S(=O)(=O)c2cc(-c3cc(C)no3)ccc2C(C)C)cc1
CCn1cc(CN(C)S(=O)(=O)c2ccc3ccccc3c2)c(C)n1
COc1ccc(NS(=O)(=O)c2ccc(OC)c(N(C)S(=O)(=O)c3ccc(Cl)cc3)c2)cc1
Cc1ccc(CNC(=O)c2cc3c(C)nc4ccccc4c3o2)cc1
COc1ccccc1NS(=O)(=O)c1cc(NC(=O)c2ccc(Cl)nc2)ccc1Cl
O=C(COC(=O)c1n[nH]c2ccccc12)Nc1ccc(S(=O)(=O)N2CCCC2)cc1
CCOC(=O)C1CCCN(S(=O)(=O)c2ccc(S(=O)(=O)N3CCCC3)cc2)C1 (configuration not stated)
CCN(CC)S(=O)(=O)c1ccc(S(=O)(=O)Nc2c(C)nn(C)c2C)cc1
CC1CCCC(NC(=O)c2cccc(S(=O)(=O)N3CCN(c4ccccc4)CC3)c2)C1C (configuration not stated)
CC(=O)Nc1ccc(OCC(=O)Nc2ccc(Cl)c(S(=O)(=O)N3CCOCC3)c2)cc1
O=C(Nc1ccc(N2CCOCC2)cc1)c1ccc(Cl)c(S(=O)(=O)N2CCCC2)c1
Oc1ccc(-c2n[nH]c(C(F)(F)F)c2-c2ccccc2)c(O)c1
Cc1ccc(-c2nc3ncccc3o2)cc1NC(=O)c1sc2ccccc2c1Cl
Cc1ccccc1OCCOC(=O)c1cc(S(=O)(=O)N2CCCCC2)ccc1N1CCOCC1
CCCCNc1cc(C)nc(NCc2ccccc2)n1
COc1ccc(C(=O)Nc2nc3ccccc3s2)c(OC)c1
c1ccc(-c2noc(-c3ccc4ccccc4c3)n2)nc1
CC(C)(C)C(=O)Nc1cc2nn(-c3ccccc3)nc2cc1Cl
CCn1c(CNC(=O)c2cc(OC)c(OC)c(OC)c2)cc2cc(C)ccc21
CN(c1ccccc1)S(=O)(=O)c1cccc(NC(=O)CSc2nncs2)c1
CC(C)Cn1c(N)c(C(=O)COC(=O)C2Cc3ccccc3CN2S(C)(=O)=O)c(=O)n(C)c1=O (configuration not stated)
O=C(CSc1nnc(-c2cccnc2)s1)Nc1ccnc2ccccc12
COc1cc(NC(=O)c2cccc3c(-c4cccnc4)coc23)cc(OC)c1OC
COc1ccccc1NC(=O)Cn1cc(C(=O)C2CC2)c2ccccc21
CNc1ccccc1C(C)(C)c1cc(-c2cccc(OC)c2)no1
Cc1ccc(NC(=O)c2ccc(Cl)c(N3C(=O)C=CC3=O)c2)cc1
Cc1ccc2c(c1)nnn2C1CCN(S(=O)(=O)c2ccc(C(=O)N3C(C)CCCC3C)cc2)CC1 (configuration not stated)
CCC(C)c1ccc(S(=O)(=O)N2CCN(C(=O)c3ccc(Cl)c(S(=O)(=O)N4CCOCC4)c3)CC2)cc1 (configuration not stated)
CC(C)c1nc(SCC(=O)Nc2cccc(C(F)(F)F)c2)c2c(=O)n(C)c(=O)n(C)c2n1
COc1ccc(OC)c(NC(=O)CN(Cc2ccc(F)cc2)C2CCCCC2)c1
O=C(Nc1nc(-c2ccccc2)cs1)C1CCCCN1S(=O)(=O)c1ccccc1 (configuration not stated)
COc1ccc(CC(=O)Nc2ccncc2Cl)cc1
